Data on 103 compounds can be found in ChEMBL document CHEMBL3988442, “University of Dundee, Small-Polar-MMV Screening Library” (2021).

Hit rate of the full screen: of about 48,000 compounds, about 13,000 (27%) showed an effect of 50% or more. The list shows a part of the results.

The assay has as its system Wolbachia pipientis. Kind of assay: Anti-Wolbachia Cell-Based Screen. The format is functional. The arrangement: scale not given: in the data most compounds retested in dose-response had high values. The conditions noted are these: 5 µM.
Regarding `C[C@@H]1CN(C2(C(=O)N3CCOCC3)Cc3ccccc3C2)C[C@H](C)O1`, the “Percent Effect” value is -3.118%. Regarding `Fc1cnc(N2CCCn3c(CN4CCOCC4)nnc3C2)nc1.O=C(O)C(F)(F)F.O=C(O)C(F)(F)F`, the “Percent Effect” value is -2.409%. Take `COc1ccc(C2CCCN2c2cnc3ccccc3n2)c(OC)c1` (stereo not drawn): the “Percent Effect” value was 8.411%. For the compound `CC1CCCN(CCNC(=O)c2cncnc2C(C)C)C1` (stereo not drawn), the “Percent Effect” value is listed as 11.51%.

On to `CSc1ccc(CNC2(c3ccc(F)cc3)CCOCC2)cc1`, for which the “Percent Effect” value was -10.48%. For `O=C(O)C1(Cc2ccc(F)cc2)CCCN(Cc2ccncc2)C1` (stereo not drawn) the value was -12.28%; for `COc1ccccc1C1(CNc2cn[nH]c(=O)c2Cl)CC1`, 2.708%; for `CCc1nc(C2CCCN(c3nccc(N4CCCC4)n3)C2)no1` (stereo not drawn), -11.44%. As for `CN1Cc2ccccc2CC2(CCN(c3ncccn3)CC2)C1=O`, the “Percent Effect” value stood at -6.777%.

For the compound `COC(=O)C(C)(C)NC(=O)c1cc2sc(N(C)C)nc2s1`, the “Percent Effect” value was -3.943%. On to `O=C(Cc1ccccc1O)Nc1ccc(N2CCCC2)nc1`, for which the “Percent Effect” value is 0.2058%. For `CN(Cc1ccsc1)C(=O)c1n[nH]c(N)c1-c1ccccc1` the value was 96.05%; for `CC(C)[C@H]1COC(=O)N1Cc1noc(-c2ccccc2)n1`, -3.7%. With `CCO[C@H]1CC[C@H]2[C@@H]1OCCN2C(=O)COc1ccccc1` the figure was 94.92%.

As to `Cc1cc(C)cc(CN2C[C@H]3COC[C@H](N4CCN(C)CC4)[C@H]3C2)c1.O=C(O)C(F)(F)F.O=C(O)C(F)(F)F.O=C(O)C(F)(F)F`, the “Percent Effect” value is given as -30.24%. For `CC(C)n1cc(C(=O)N2CCC(n3cc(C(C)(C)C)nn3)CC2)cn1` the value was 5.915%; for `CN(C(=O)c1ccco1)C1CCC(NC(=O)OC(C)(C)C)CC1` (stereo not drawn), -29.92%; for `COc1ccc(CN(CC2CCCO2)C(=O)CN2CCOC2=O)cc1` (stereo not drawn), 10.27%.

For `Cc1nc(CN2CCCC(NCc3ccc4c(c3)CCO4)C2)no1` (stereo not drawn), the “Percent Effect” value is reported as 109.8%. For `CN(CCCc1ccccc1)C(=O)CCc1nc(-c2nnc[nH]2)no1` the value was -15.35%; for `COC(=O)[C@@H]1Cc2ncn(C)c2CN1S(=O)(=O)Cc1ccccc1`, -8.847%.

In the case of `CN1CCN(Cc2noc(CC3CCc4ccccc43)n2)CC1` (stereo not drawn), the “Percent Effect” value is on record as 3.539%. With `N#Cc1c(Cl)nsc1NCc1ccc(N2CCC(CO)CC2)cc1` the figure was -1.187%. For `Cc1noc(C)c1CN1CCC2(CC1)CC(Oc1cccnc1)CO2.O=C(O)C(F)(F)F` (stereo not drawn) the value was 0.1924%. For `O=C(NCc1cccnc1)C1=NOC2(CCN(S(=O)(=O)C3CC3)C2)C1` (stereo not drawn) the value was -5.335%; for `CC(=O)N1CC[C@]2(O)CCN(Cc3nc(C)c[nH]3)C[C@@H]2C1`, -2.174%; for `Cc1noc(CNC(=O)NCCOc2ccc(Cl)cc2)n1`, -1.273%. As for `COc1ccc(Oc2ncccc2NC(=O)N2CC[C@H](O)C2)cc1`, the “Percent Effect” value stood at 8.282%. For `CN(Cc1ccc(Cl)s1)C(=O)CN(C)C1CCCc2ccccc21` (stereo not drawn) the value was -6.291%; for `CNS(=O)(=O)CC1CCCN1C(=O)c1ccc2cc[nH]c2c1` (stereo not drawn), -9.261%.

Regarding `CN(C)c1ccc(NC(=O)N2CCCCC2c2ncc[nH]2)cn1` (stereo not drawn), the “Percent Effect” value is reported as 3.844%. For `CC(=O)Nc1nc(C(=O)NC(C)c2cccnc2)cs1` (stereo not drawn) the value was -4.684%; for `N#Cc1c(C2CC2)cc(-c2ccc(O)cc2)nc1N`, -0.3878%.

Consider `CN(C)Cc1nc(-n2cnc(C(=O)NC3CCCC3)c2)n2ccccc12`, for which the “Percent Effect” value came out at 115.9%. For `COCC1CN(Cc2ccoc2)Cc2cn(C)nc21` (stereo not drawn) the value was 2.216%. Regarding `Cc1nn(C)c(C)c1OCC(=O)NCC(O)c1ccsc1` (stereo not drawn), the “Percent Effect” value is given as 4.904%. Take `CCOc1ccccc1C(=O)Nn1c(C)cc(C)cc1=O`: the “Percent Effect” value was determined as 121%.

Turning to `Cc1ccc2c(c1)OC(C)CN2C(=O)CCc1cccnc1` (stereo not drawn), the “Percent Effect” value stood at 9.162%.

For the compound `CCCc1cc(C(=O)N2C[C@@H](C)[C@](O)(C3CCC3)C2)[nH]n1`, the “Percent Effect” value is on record as -1.382%. For `N#Cc1cccc(NC2CC(=O)N(Cc3cccc(F)c3)C2)n1` (stereo not drawn) the value was 7.096%; for `CC(O)CN1CC2(CCC1=O)CCN(C(=O)c1cnn(C)c1)CC2` (stereo not drawn), -4.211%.

Consider `CN(C)c1cc(C(=O)NC2(c3cccc(F)c3)CCOCC2)ccn1`, for which the “Percent Effect” value is on record as -10.5%. For `Cc1csc(CNC(=O)N(C)Cc2ccc3c(c2)OCO3)n1` the value was -4.172%; for `O=C(CCc1nccs1)N1CCN(c2nccs2)CC1`, 116.1%; for `Cc1nc(CN2CCCC(CCNS(C)(=O)=O)C2)c[nH]1` (stereo not drawn), -5.765%. With `Cc1nc(CN2CC[C@@H]3[C@@H](CCC(=O)N3CCc3c[nH]cn3)C2)co1` the figure was -20.08%; with `O=C(CN1CCCCC1Cn1cncn1)NCCc1ccc(F)cc1` (stereo not drawn), -1.768%; with `O=C(CC1CCN(c2cccnn2)CC1)Nc1cccnc1`, 90.02%. Take `CCCC(O)CN1CCC(=O)N(CC2CC2)Cc2cc3c(cc21)OCO3` (stereo not drawn): the “Percent Effect” value is recorded as 71.64%. As to `Cc1ccn(-c2ccccc2NCc2ncc[nH]2)n1`, the “Percent Effect” value is recorded as -9.69%.

Take `O=C1NC2(CCc3ccccc31)CCN(C(=O)c1ccncc1)C2` (stereo not drawn): the “Percent Effect” value is reported as 94.99%. As to `COCC1CN(S(C)(=O)=O)Cc2ncn(CC3CC3)c21` (stereo not drawn), the “Percent Effect” value is recorded as -3.416%. In the case of `O=C1NCC(C(=O)Nc2ncc(Cc3cccc(F)c3)s2)N1` (stereo not drawn), the “Percent Effect” value was 100.2%. For the compound `O=C(CCN1CCOC(CNc2cccnn2)C1)NC1CCCCC1` (stereo not drawn), the “Percent Effect” value was 89.48%. With `CCC(C(=O)NCc1ccccn1)N(c1cccc(C)c1)S(C)(=O)=O` (stereo not drawn) the figure was 1.713%; with `CC1(C(=O)NCc2cccnc2Oc2ccc(F)cc2F)CCCNC1` (stereo not drawn), -10.63%. With `CCSc1ncccc1C(=O)NCc1ccc(N(C)C)cc1` the figure was 103%.

For `CN(CC(=O)N(C)C1CCN(CC2CCOC2)CC1)c1ccccc1` (stereo not drawn), the “Percent Effect” value is recorded as -6.754%. Consider `CC(=O)Nc1cccc2c1ccn2CC(=O)NC(C)C`, for which the “Percent Effect” value was found to be 119.7%.

For the compound `CC(CCc1ccccc1)NC(=O)CNCCCN1CCOCC1.O=C(O)C(=O)O` (stereo not drawn), the “Percent Effect” value turned out to be 7.217%.

With `CC(C)c1ccc(OCn2ccc(C(=O)N3CCCC3)n2)cc1`, the “Percent Effect” value worked out at -7.702%.

Consider `CCn1cc2c(n1)C(COCC1CC1)CN(C(=O)c1ccco1)C2` (stereo not drawn), for which the “Percent Effect” value is 0.7054%. Consider `CCCNC(=O)Cn1nc(C)c2cnn(C(C)(C)C)c2c1=O`, for which the “Percent Effect” value was determined as 7.954%. For `O=c1n(CCNCc2ccc(-c3ccccc3)cc2)nc2ccccn12` the value was 92.23%. For `Cc1nc(C2CCCN2Cc2cc(Cl)c3c(c2)OCO3)no1` (stereo not drawn), the “Percent Effect” value was -3.682%.

In the case of `CN(Cc1ccc(F)cc1)CC1(O)CCN(C(=O)c2ccncc2)C1` (stereo not drawn), the “Percent Effect” value is on record as 120.1%. Consider `COCC(=O)N1CCN(C)C(=O)C(Cc2ccc(-c3cccs3)cc2)C1` (stereo not drawn), for which the “Percent Effect” value is 126.7%. For `COc1ccc2c(c1)C(=O)N(C)C1(CCN(C(=O)OC(C)(C)C)CC1)N2` the value was -17.46%.

With `CN(C)S(=O)(=O)c1ccc(CNc2ccc(Cl)cn2)cc1`, the “Percent Effect” value is reported as -2.882%. `O=C(c1cccnc1)N1CCCC(Cc2nccs2)C1` (stereo not drawn): the “Percent Effect” value is given as 104.8%.

On to `O=C(CN1CCC2(CCCCC2)C1)NCC(F)(F)F`, for which the “Percent Effect” value is -17.09%.

Take `COc1ccc(Br)cc1NCC(=O)NC(C)(C#N)C1CC1` (stereo not drawn): the “Percent Effect” value is given as 14.48%. For `CC(C)c1ncc2c(n1)CN(Cc1nc(-c3ccccn3)no1)CC2` the value was 114.4%; for `CN1CCC(N2CCC[C@H]2c2nc(-c3cncnc3N)no2)CC1`, -6.986%.

For the compound `Cc1nn(C(C)(C)C)c(C)c1C(=O)NCC1(C(N)=O)CCOCC1`, the “Percent Effect” value was found to be -1.881%.

`CC(C)CNC(=O)CNC(=O)NC(C)COc1ccccc1F` (stereo not drawn): the “Percent Effect” value was found to be 103.7%. For the compound `Cc1nc(S(=O)(=O)CCn2cccn2)n(C2CCCC2)c1C`, the “Percent Effect” value was -3.165%. `COc1cc(OC)cc(C(=O)NCC(c2cccn2C)N2CCCC2)c1` (stereo not drawn): the “Percent Effect” value came to 93.86%. Take `CN1CCN(Cc2cn3c(n2)CN(CC2CC2)CC3)CC1`: the “Percent Effect” value stood at 0.4207%. As for `N#Cc1ccc(C(=O)N2CCC(c3ncc[nH]3)CC2)cn1`, the “Percent Effect” value came to 118.6%. With `CN(CCc1ccccc1)c1cnn(CC(=O)N2CCOCC2)c(=O)c1` the figure was 17.19%; with `CC(C)(C)CC(=O)NC[C@H]1OC[C@@H](NCc2ccccn2)[C@@H]1O`, -12.57%.

`Cn1cc(-c2nc(CN3CCn4c(nnc4C4CC4)C3)cs2)cn1`: the “Percent Effect” value is listed as -10.47%. With `Cc1ccc(C(=O)N2C[C@@H](OCC3CCOCC3)[C@H]3OCCC[C@H]32)o1` the figure was -9.797%; with `Cc1nc(C2CCCN2C(=O)c2ccc(=O)n(C)n2)no1` (stereo not drawn), 4.232%. As for `COc1ccc(S(=O)(=O)N2Cc3c(CN(C)C)nn(C)c3C2)cc1.O=C(O)C(F)(F)F`, the “Percent Effect” value was -0.8573%.

Turning to `Fc1ccc(OCc2nnc([C@H]3CCN(Cc4cccnc4)C3)o2)cc1`, the “Percent Effect” value is 16.65%. For `CC(=O)N1CCN(c2cc(-c3ccccc3)nc3c(C)c(C)nn23)CC1`, the “Percent Effect” value is -0.0371%. For `CCn1cc(NC(=O)NCCN2CCc3ccccc3C2)cn1` the value was 123.6%; for `CN(C)C(=O)C1CN(c2ccncn2)CCN(C2CCOCC2)C1` (stereo not drawn), 126.1%; for `CCN(C)C(=O)c1cccc(C(=O)N(C)Cc2cccc(O)c2)c1`, 101.4%. Take `CC(=O)NC1(C(=O)N2CCC(Nc3cccnn3)CC2)CCCCC1`: the “Percent Effect” value is given as 6.747%. For `Cc1ccc(CN2Cc3nnn(C)c3C(COCc3ccccc3)C2)s1.O=C(O)C(F)(F)F` (stereo not drawn) the value was 113.4%; for `Cc1ccc(CC(=O)NC2CCN(c3cccc(Cl)c3)C2)cn1` (stereo not drawn), -6.758%; for `NC(=O)C1CCN(CC(=O)N(Cc2ccccc2)Cc2nccs2)CC1`, 113.3%.

Regarding `CC(C)c1nccn1C1CCCN(C(=O)c2ccc(=O)n(C)n2)C1` (stereo not drawn), the “Percent Effect” value is listed as 4.106%.

For `NS(=O)(=O)CCNC(=O)CCc1cc(Br)cs1`, the “Percent Effect” value was 1.171%. With `Cc1csc(C(=O)N2CCCC(c3[nH]ncc3S(C)(=O)=O)C2)c1` (stereo not drawn) the figure was 97.17%; with `O=C(NCC1(O)CCSCC1)c1nccc2ccccc12`, -4.929%; with `CN(C)[C@@H]1CN(Cc2cccnc2)C[C@H]1c1cn(C)c2ccccc12.Cl`, 79.34%. Turning to `CN(C)[C@@H]1CCN(c2ncccn2)[C@H]1Cc1ccncc1.O=C(O)C(F)(F)F.O=C(O)C(F)(F)F`, the “Percent Effect” value was -8.933%.

`O=C(C1CC1)N1CC[C@@H]2[C@H](CC1)N(Cc1cccnc1)CCS2(=O)=O.O=C(O)C(F)(F)F.O=C(O)C(F)(F)F`: the “Percent Effect” value was determined as 101.3%.

Turning to `O=C(CSC1CCc2ccccc2NC1=O)NCCc1ccco1` (stereo not drawn), the “Percent Effect” value is given as 9.555%.
